According to PubChem BioAssay (EPA / NIEHS):
Several values for one entry are separate records, joined by “and”; a condition that tells them apart may be missing. Equal values may be shown once. More than one record can exist for a structure, and the calls need not agree. Activity calls are given as the source filed them. Rule for the calls: active = hit-call score of the fitted dose curve at least 0.9, where 1 is the maximum; inactive = score below 0.9.

Tests used:
Settings in all cases: mRNA level, 48 h; actives raise or lower the signal
[1] = read-out: Cytochrome P450 (CYP1A2), CYP1A2 (gene 1544); assay: LTEA_HepaRG_CYP1A2: Life Technologies and Expression Analysis (LTEA) Assay for Cytochrome P450 (CYP1A2) using HepaRG (AID 2283479)
Method in brief: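 HepaRG, 48 h exposure, top 100 uM, half-log 8-pt, 0.5% DMSO vehicle, duplicates. Readout: TaqMan qRT-PCR of CYP1A2 mRNA, housekeeping-normalized (ACTB/GAPDH/POLR2A). Gain/loss fit relative to DMSO baseline.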

[2] = read-out: cysteine-aspartic acid protease (CASP8), CASP8 (gene 841); assay: LTEA_HepaRG_CASP8: Life Technologies and Expression Analysis (LTEA) Assay for cysteine-aspartic acid protease (CASP8) using HepaRG (AID 2283480)
Method in brief: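 qRT-PCR readout of CASP8 mRNA, normalized to three housekeeping genes, after 48 h chemical exposure of HepaRG cells; 8-point half-log series, top 100 uM, 0.5% DMSO vehicle. Bidirectional curve fitting against DMSO baseline.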

[3] = read-out: Cytochrome P450 (CYP2B6), CYP2B6 (gene 1555); assay: LTEA_HepaRG_CYP2B6: Life Technologies and Expression Analysis (LTEA) Assay for Cytochrome P450 (CYP2B6) using HepaRG (AID 2283481)
Method in brief: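 Read-out is CYP2B6 mRNA by TaqMan qRT-PCR, normalized to three housekeeping genes and fitted bidirectionally against 0.5% DMSO baseline. Human HepaRG cells received test chemicals for 48 h, top concentration 100 uM, half-log dilutions.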

[4] = read-out: Cytochrome P450 2C19 (Homo sapiens) (UniProt P33261); assay: LTEA_HepaRG_CYP2C19: Life Technologies and Expression Analysis (LTEA) Assay for CYP2C19 using HepaRG (AID 2283482)
Method in brief: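 HepaRG, 48 h chemical exposure, 8-pt half-log series from 100 uM in 0.5% DMSO, duplicates. Readout: CYP2C19 mRNA by TaqMan qRT-PCR, housekeeping-normalized. Bidirectional fit vs DMSO baseline; phenobarbital 1mM as induction control.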

CYP2C8 (gene 1558) = assay: LTEA_HepaRG_CYP2C8: Life Technologies and Expression Analysis (LTEA) Assay for CYP2C8 using HepaRG (AID 2283483)
Method in brief: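 HepaRG (human liver line), 48 h chemical exposure, 8-pt half-log series from 100 uM, 0.5% DMSO vehicle. Readout: CYP2C8 transcript by qRT-PCR, housekeeping-normalized. Bidirectional fit vs DMSO baseline.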

CYP2E1 (gene 1571) = assay: LTEA_HepaRG_CYP2E1: Life Technologies and Expression Analysis (LTEA) Assay for CYP2E1 using HepaRG (AID 2283485)
Method in brief: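 Readout is qRT-PCR of CYP2E1 mRNA, normalized to three housekeeping genes and fitted bidirectionally against 0.5% DMSO. HepaRG cells were dosed 48 h at eight concentrations, highest 100 uM with half-log dilutions.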

CYP4A11 (gene 1579) = assay: LTEA_HepaRG_CYP4A11: Life Technologies and Expression Analysis (LTEA) Assay for CYP4A11 using HepaRG (AID 2283486)
Method in brief: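 CYP4A11 transcript levels were quantified by TaqMan qRT-PCR after HepaRG human liver cells were treated for 48 hours with test chemicals (top 100 uM, half-log dilutions, 0.5% DMSO). Gain or loss of signal was fitted relative to DMSO.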

[5] = read-out: Cytochrome P450 3A4 (Homo sapiens) (UniProt P08684); assay: LTEA_HepaRG_CYP3A4: Life Technologies and Expression Analysis (LTEA) Assay for CYP3A4 using HepaRG (AID 2283487)
Method in brief: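 HepaRG, 48 h exposure, 8-pt CRC from 100 uM (half-log), 0.5% DMSO, duplicates; serum-free induction medium. Readout: CYP3A4 mRNA, qRT-PCR, ACTB/GAPDH/POLR2A normalization. Bidirectional fit vs DMSO.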

[6] = read-out: DNA damage-inducible transcript 3 (DDIT3), DDIT3 (gene 1649); assay: LTEA_HepaRG_DDIT3: Life Technologies and Expression Analysis (LTEA) Assay for DNA damage-inducible transcript 3 (DDIT3) using HepaRG (AID 2283488)
Method in brief: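 Cells are human HepaRG liver cells treated for 48 h with eight half-log concentrations up to 100 uM in 0.5% DMSO. Transcript levels come from qRT-PCR normalized to three housekeeping genes, with activity fitted in both directions relative to vehicle.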

CYP2C9 (gene 1559) = assay: LTEA_HepaRG_CYP2C9: Life Technologies and Expression Analysis (LTEA) Assay for CYP2C9 using HepaRG (AID 2283484)
Method in brief: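 HepaRG, 48 h dosing, 8-pt half-log series, top 100 uM, 0.5% DMSO vehicle. Read-out: CYP2C9 transcript by TaqMan qRT-PCR, housekeeping-normalized (ACTB/GAPDH/POLR2A). Gain or loss fitted vs DMSO baseline.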

Measured: AC50

Chain of Cytochrome P450 2C19 (Homo sapiens) (P33261 whole entry, looked up): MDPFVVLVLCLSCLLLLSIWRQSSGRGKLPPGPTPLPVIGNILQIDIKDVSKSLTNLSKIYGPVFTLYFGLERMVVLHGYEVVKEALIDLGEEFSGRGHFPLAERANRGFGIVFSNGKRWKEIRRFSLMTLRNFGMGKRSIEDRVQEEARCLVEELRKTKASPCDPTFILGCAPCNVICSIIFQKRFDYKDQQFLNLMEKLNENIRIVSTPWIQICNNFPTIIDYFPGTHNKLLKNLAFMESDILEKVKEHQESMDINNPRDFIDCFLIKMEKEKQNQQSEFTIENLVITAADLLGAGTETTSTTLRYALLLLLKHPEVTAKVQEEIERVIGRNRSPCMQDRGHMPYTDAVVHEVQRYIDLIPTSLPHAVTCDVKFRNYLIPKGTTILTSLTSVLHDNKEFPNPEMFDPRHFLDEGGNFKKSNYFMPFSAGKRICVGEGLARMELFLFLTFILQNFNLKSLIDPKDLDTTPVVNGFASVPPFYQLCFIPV
Chain of Cytochrome P450 3A4 (Homo sapiens) (P08684 whole entry, looked up): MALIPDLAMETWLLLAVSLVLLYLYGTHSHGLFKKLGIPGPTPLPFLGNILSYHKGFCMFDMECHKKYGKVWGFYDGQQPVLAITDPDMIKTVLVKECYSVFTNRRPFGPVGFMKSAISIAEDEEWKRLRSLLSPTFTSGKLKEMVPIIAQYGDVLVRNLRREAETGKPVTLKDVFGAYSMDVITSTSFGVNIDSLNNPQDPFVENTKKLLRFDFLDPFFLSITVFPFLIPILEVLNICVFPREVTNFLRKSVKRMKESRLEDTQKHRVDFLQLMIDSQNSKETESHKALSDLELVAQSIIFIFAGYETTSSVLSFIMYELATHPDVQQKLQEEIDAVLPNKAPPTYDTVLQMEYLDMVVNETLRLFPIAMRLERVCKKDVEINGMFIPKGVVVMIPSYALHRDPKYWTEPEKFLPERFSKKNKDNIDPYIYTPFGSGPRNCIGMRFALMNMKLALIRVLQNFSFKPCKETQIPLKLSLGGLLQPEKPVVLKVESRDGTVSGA

CC/C(=C(\c1ccccc1)c1ccc(OCCN(C)C)cc1)c1ccccc1
active: [1] 11.9 µM | [2] 72.5 µM and 77.4 µM | CYP2E1 (gene 1571) 17 µM and 23.7 µM | CYP4A11 (gene 1579) 19.7 µM and 22.4 µM | [6] 64.7 µM and 72.2 µM
inactive: [1] | [3] | [4] | CYP2C8 (gene 1558) | [5]

COC(=O)c1ccc(C(=O)OC)cc1
inactive: all assays above

C#C[C@]1(O)CC[C@H]2[C@@H]3CCc4cc(O)ccc4[C@H]3CC[C@@]21C
active: [3] 4.05 µM | [4] 50 µM | CYP2C8 (gene 1558) 50 µM
inactive: all other assays above

O=C(c1ccc(OCCN2CCCCC2)cc1)c1c(-c2ccc(O)cc2)sc2cc(O)ccc12
active: [2] 73.3 µM | [3] 80.5 µM | CYP2C9 (gene 1559) 50 µM | CYP2E1 (gene 1571) 69.1 µM | [6] 83.3 µM
inactive: [1] | CYP2C8 (gene 1558) | CYP4A11 (gene 1579)

CCCCOCCOCCO
inactive: all assays above

C[C@]12CC[C@@H]3c4ccc(O)cc4CC[C@H]3[C@@H]1CC[C@@H]2O
inactive: [2] | CYP2C9 (gene 1559) | [6]
active: [1] 79.5 µM | [3] 1.73 µM | [4] 5.7 µM | CYP2C8 (gene 1558) 4.16 µM | CYP2E1 (gene 1571) 50 µM | CYP4A11 (gene 1579) 76.9 µM | [5] 4.95 µM

C=C(C)C(N)=O
inactive: all assays above
